SMILES strings stand for the structures. Counter-ions that a name gives are not always drawn.

One experiment deals with Staphylococcus aureus MW2 delta-mecA (mecA-). As to the kind of experiment: normalized GFP fluorescence (growth of mecA- strain) (fraction of control range); higher = more growth of mecA- strain. The conditions noted are these: compound concentration: 150 uM; cefoxitin: subinhibitory; fluorescent label: GFP. The procedure, abridged:
(§1)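 A 1:1 mix of pre-induced S. aureus MW2 cells, DsRed-labeled with the gene and GFP-labeled without it, was grown in LB with a daily-set subinhibitory antibiotic dose on 150 μM compound (1.5% DMSO) in 1536-well plates, single replicate. Growth lasted 20 h at 37 °C, 90% humidity, without shaking, and DsRed (540/590) and GFP (485/520) were then read. Channels were scaled per plate to single-strain control medians, and plates with high untreated ratios and rows with DsRed/GFP >10 were removed.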
For `CC(C(=O)O)c1ccc(C(=O)c2cccs2)cc1` (stereo not given), the “normalized GFP fluorescence” value was 0.344.
Same read-out and setting: with `O=C1NCC2(CCN(CCc3ccccc3)CC2)O1` the figure was 0.307.
On to `CCN1CCCC(OC(=O)C(c2ccccc2)c2ccccc2)C1` (stereo not given), for which the “normalized GFP fluorescence” value was 0.427.
Consider `CCCCCCOC(=O)NC(=N)c1ccc(NCc2nc3cc(C(=O)N(CCC(=O)OCC)c4ccccn4)ccc3n2C)cc1` [BIBR-1048 (Dabigatran)], for which the “normalized GFP fluorescence” value was 0.0654.
For `CN(C)CCCN1c2ccccc2Sc2ccc(Cl)cc21`, the “normalized GFP fluorescence” value is -0.00289.
For the molecule `CC(=O)[C@H]1CC[C@H]2[C@@H]3C=CC4=CC(=O)CC[C@@]4(C)[C@@H]3CC[C@]12C`, the “normalized GFP fluorescence” value stood at 0.56.
As for `Cc1ccc([C@@H]2O[C@H](CO)[C@@H](O)[C@H](O)[C@H]2O)cc1Cc1ccc(-c2ccc(F)cc2)s1` [Canagliflozin], the “normalized GFP fluorescence” value was -0.0143.
`Clc1ccc2c(c1)C(N1CCNCC1)=Nc1ccccc1O2`: the “normalized GFP fluorescence” value was found to be 0.114.
In the case of `CN1C(CCl)Nc2cc(Cl)c(S(N)(=O)=O)cc2S1(=O)=O` (stereo not given) [Methyclothiazide], the “normalized GFP fluorescence” value worked out at 0.383.
As for `CCC(=O)O[C@]1(C(=O)CCl)[C@@H](C)C[C@H]2[C@@H]3CCC4=CC(=O)C=C[C@]4(C)[C@@]3(F)[C@@H](O)C[C@@]21C` [Clobetasol propionate], the “normalized GFP fluorescence” value was -0.000558.
As to `COc1ccc(CC2c3cc(OC)c(OC)cc3CC[N+]2(C)CCC(=O)OCCCCCOC(=O)CC[N+]2(C)CCc3cc(OC)c(OC)cc3C2Cc2ccc(OC)c(OC)c2)cc1OC` (stereo not given), the “normalized GFP fluorescence” value is 0.325.
As for `COc1cc(/C=C/C(=O)N2CCN(CC(=O)N3CCCC3)CC2)cc(OC)c1OC` [Cinepazide maleate], the “normalized GFP fluorescence” value was found to be 0.547.
For the molecule `O=C(O)c1cc(-c2ccc(F)cc2F)ccc1O`, the “normalized GFP fluorescence” value was 0.0802.
As to `NC(=O)Cc1cccc(C(=O)c2ccccc2)c1N` [Nepafenac], the “normalized GFP fluorescence” value worked out at 0.747.
For `CCCc1nc(C)c2c(O)nc(-c3cc(S(=O)(=O)N4CCN(CC)CC4)ccc3OCC)nn12`, the “normalized GFP fluorescence” value was found to be 0.68.
`NC(=O)c1ccccc1O`: the “normalized GFP fluorescence” value was found to be 0.52.
As for `CC(=O)[C@@]1(O)CC[C@H]2[C@@H]3CCC4=CC(=O)CCC4=C3[C@@H](c3ccc(N(C)C)cc3)C[C@@]21C` [Ulipristal], the “normalized GFP fluorescence” value is 0.57.
On to `CN(C)C/C=C/C(=O)Nc1cc2c(Nc3ccc(F)c(Cl)c3)ncnc2cc1O[C@H]1CCOC1` [Afatinib (BIBW2992)], for which the “normalized GFP fluorescence” value is -0.00507.
Regarding `CN1CCc2cccc3c2[C@H]1Cc1ccc(O)c(O)c1-3`, the “normalized GFP fluorescence” value stood at 0.463.
In the case of `CCOC(=O)[C@H](CCc1ccccc1)N[C@@H](C)C(=O)N1Cc2ccccc2C[C@H]1C(=O)O`, the “normalized GFP fluorescence” value turned out to be 0.324.
For `O=P(O)(O)C(O)(Cc1cccnc1)P(=O)(O)O` [Risedronic acid (Actonel)], the “normalized GFP fluorescence” value was 0.68.
Consider `NC(=O)c1ncn([C@@H]2O[C@H](CO)[C@@H](O)[C@H]2O)n1`, for which the “normalized GFP fluorescence” value was found to be 0.38.
With `COc1cc(Nc2c(C#N)cnc3cc(OCCCN4CCN(C)CC4)c(OC)cc23)c(Cl)cc1Cl` [Bosutinib (SKI-606)], the “normalized GFP fluorescence” value was -0.0247.
Still for that read-out and setting: then `CN[C@@H]1[C@@H](O)[C@@H](O[C@@H]2[C@@H](O)[C@H](O[C@H]3OC(CN)=CC[C@H]3N)[C@@H](N)C[C@H]2N)OC[C@]1(C)O`, with 0.511.
`Cc1cccc(Nc2ccccc2C(=O)O)c1C` [Mefenamic Acid]: the “normalized GFP fluorescence” value is 0.0909.
On to `CS(=O)(=O)OCCCCOS(C)(=O)=O`, for which the “normalized GFP fluorescence” value turned out to be 0.346.
Still for that read-out and setting: then `O=C(CCCN1CCC(O)(c2ccc(Br)cc2)CC1)c1ccc(F)cc1`, with 0.243.
On to `C=C[C@H]1CN2CC[C@H]1C[C@@H]2[C@@H](O)c1ccnc2ccc(OC)cc12`, for which the “normalized GFP fluorescence” value amounted to 0.452.
As to `CC(CN1c2ccccc2Sc2ccccc21)N(C)C` (stereo not given), the “normalized GFP fluorescence” value is -0.00976.
`Clc1ccc(CSC(Cn2ccnc2)c2ccc(Cl)cc2Cl)cc1` (stereo not given): the “normalized GFP fluorescence” value is -0.00367.
Turning to `CCCCOc1ccc(C(=O)CCN2CCCCC2)cc1`, the “normalized GFP fluorescence” value came out at 0.00391.
On to `O.O.O.O.O=C([O-])CC(O)(CC(=O)[O-])C(=O)[O-].[Li+].[Li+].[Li+]`, for which the “normalized GFP fluorescence” value was found to be 0.18.
For the molecule `C=C(c1ccc(C(=O)O)cc1)c1cc2c(cc1C)C(C)(C)CCC2(C)C` [Bexarotene], the “normalized GFP fluorescence” value is 0.666.
With `NS(=O)(=O)c1cc2c(cc1Cl)N=CNS2(=O)=O`, the “normalized GFP fluorescence” value is 0.373.
Turning to `NC[C@H]1CC[C@H](C(=O)O)CC1`, the “normalized GFP fluorescence” value turned out to be 0.867.
For the molecule `CN1C(C(=O)Nc2ccccn2)=C(O)c2sccc2S1(=O)=O`, the “normalized GFP fluorescence” value stood at 0.0134.
On the same count and under the same terms, then `CCOC(=O)c1ncn2c1CN(C)C(=O)c1cc(F)ccc1-2`, with 0.408; and `Cc1cn([C@@H]2C[C@@H](O)[C@H](CO)O2)c(=O)[nH]c1=O` [Telbivudine (Sebivo, Tyzeka)], with 0.205; and `CNS(=O)(=O)Cc1ccc2[nH]cc(CCN(C)C)c2c1`, with 0.345.
`Cc1nccn1CC1CCc2c(c3ccccc3n2C)C1=O` (stereo not given): the “normalized GFP fluorescence” value is 0.319.

A further experiment deals with Staphylococcus aureus MW2 (mecA+). The experiment in a line: normalized DsRed fluorescence (growth of mecA+ strain) (fraction of control range); higher = more growth of mecA+ strain. The conditions noted are these: compound concentration: 150 uM; cefoxitin: subinhibitory; fluorescent label: DsRed. The procedure, abridged:
as §1
In the case of `CC(C(=O)O)c1ccc(C(=O)c2cccs2)cc1` (stereo not given), the “normalized DsRed fluorescence” value was determined as 0.423.
As for `O=C1NCC2(CCN(CCc3ccccc3)CC2)O1`, the “normalized DsRed fluorescence” value came to 0.724.
For `CCN1CCCC(OC(=O)C(c2ccccc2)c2ccccc2)C1` (stereo not given), the “normalized DsRed fluorescence” value came out at 0.501.
The same measure, in the same setting: with `CCCCCCOC(=O)NC(=N)c1ccc(NCc2nc3cc(C(=O)N(CCC(=O)OCC)c4ccccn4)ccc3n2C)cc1` [BIBR-1048 (Dabigatran)] the figure was 0.815; with `CN(C)CCCN1c2ccccc2Sc2ccc(Cl)cc21`, 1.26; with `CC(=O)[C@H]1CC[C@H]2[C@@H]3C=CC4=CC(=O)CC[C@@]4(C)[C@@H]3CC[C@]12C`, 0.456.
Still for that read-out and setting: then `Cc1ccc([C@@H]2O[C@H](CO)[C@@H](O)[C@H](O)[C@H]2O)cc1Cc1ccc(-c2ccc(F)cc2)s1` [Canagliflozin], with 0.755.
In the case of `Clc1ccc2c(c1)C(N1CCNCC1)=Nc1ccccc1O2`, the “normalized DsRed fluorescence” value stood at 1.74.
`CN1C(CCl)Nc2cc(Cl)c(S(N)(=O)=O)cc2S1(=O)=O` (stereo not given) [Methyclothiazide]: the “normalized DsRed fluorescence” value was 0.579.
As to `CCC(=O)O[C@]1(C(=O)CCl)[C@@H](C)C[C@H]2[C@@H]3CCC4=CC(=O)C=C[C@]4(C)[C@@]3(F)[C@@H](O)C[C@@]21C` [Clobetasol propionate], the “normalized DsRed fluorescence” value is 1.15.
Take `COc1ccc(CC2c3cc(OC)c(OC)cc3CC[N+]2(C)CCC(=O)OCCCCCOC(=O)CC[N+]2(C)CCc3cc(OC)c(OC)cc3C2Cc2ccc(OC)c(OC)c2)cc1OC` (stereo not given): the “normalized DsRed fluorescence” value was 0.862.
For `COc1cc(/C=C/C(=O)N2CCN(CC(=O)N3CCCC3)CC2)cc(OC)c1OC` [Cinepazide maleate], the “normalized DsRed fluorescence” value turned out to be 0.533.
Turning to `O=C(O)c1cc(-c2ccc(F)cc2F)ccc1O`, the “normalized DsRed fluorescence” value was 0.298.
Turning to `NC(=O)Cc1cccc(C(=O)c2ccccc2)c1N` [Nepafenac], the “normalized DsRed fluorescence” value amounted to 0.818.
Turning to `CCCc1nc(C)c2c(O)nc(-c3cc(S(=O)(=O)N4CCN(CC)CC4)ccc3OCC)nn12`, the “normalized DsRed fluorescence” value was 0.461.
Turning to `NC(=O)c1ccccc1O`, the “normalized DsRed fluorescence” value was 0.666.
In the case of `CC(=O)[C@@]1(O)CC[C@H]2[C@@H]3CCC4=CC(=O)CCC4=C3[C@@H](c3ccc(N(C)C)cc3)C[C@@]21C` [Ulipristal], the “normalized DsRed fluorescence” value came to 0.967.
In the case of `CN(C)C/C=C/C(=O)Nc1cc2c(Nc3ccc(F)c(Cl)c3)ncnc2cc1O[C@H]1CCOC1` [Afatinib (BIBW2992)], the “normalized DsRed fluorescence” value is 1.68.
For the molecule `CN1CCc2cccc3c2[C@H]1Cc1ccc(O)c(O)c1-3`, the “normalized DsRed fluorescence” value is 0.543.
For `CCOC(=O)[C@H](CCc1ccccc1)N[C@@H](C)C(=O)N1Cc2ccccc2C[C@H]1C(=O)O`, the “normalized DsRed fluorescence” value amounted to 0.737.
Turning to `O=P(O)(O)C(O)(Cc1cccnc1)P(=O)(O)O` [Risedronic acid (Actonel)], the “normalized DsRed fluorescence” value turned out to be 0.671.
For `NC(=O)c1ncn([C@@H]2O[C@H](CO)[C@@H](O)[C@H]2O)n1`, the “normalized DsRed fluorescence” value was 0.58.
For `COc1cc(Nc2c(C#N)cnc3cc(OCCCN4CCN(C)CC4)c(OC)cc23)c(Cl)cc1Cl` [Bosutinib (SKI-606)], the “normalized DsRed fluorescence” value came out at 0.727.
For the molecule `CN[C@@H]1[C@@H](O)[C@@H](O[C@@H]2[C@@H](O)[C@H](O[C@H]3OC(CN)=CC[C@H]3N)[C@@H](N)C[C@H]2N)OC[C@]1(C)O`, the “normalized DsRed fluorescence” value worked out at 0.916.
In the case of `Cc1cccc(Nc2ccccc2C(=O)O)c1C` [Mefenamic Acid], the “normalized DsRed fluorescence” value came out at 0.169.
`CS(=O)(=O)OCCCCOS(C)(=O)=O`: the “normalized DsRed fluorescence” value turned out to be 0.573.
Consider `O=C(CCCN1CCC(O)(c2ccc(Br)cc2)CC1)c1ccc(F)cc1`, for which the “normalized DsRed fluorescence” value was 1.21.
Still for that read-out and setting: then `C=C[C@H]1CN2CC[C@H]1C[C@@H]2[C@@H](O)c1ccnc2ccc(OC)cc12`, with 0.631; and `CC(CN1c2ccccc2Sc2ccccc21)N(C)C` (stereo not given), with 0.917; and `Clc1ccc(CSC(Cn2ccnc2)c2ccc(Cl)cc2Cl)cc1` (stereo not given), with 0.00806.
Turning to `CCCCOc1ccc(C(=O)CCN2CCCCC2)cc1`, the “normalized DsRed fluorescence” value was 0.36.
`O.O.O.O.O=C([O-])CC(O)(CC(=O)[O-])C(=O)[O-].[Li+].[Li+].[Li+]`: the “normalized DsRed fluorescence” value was 1.09.
As to `C=C(c1ccc(C(=O)O)cc1)c1cc2c(cc1C)C(C)(C)CCC2(C)C` [Bexarotene], the “normalized DsRed fluorescence” value was determined as 0.742.
Take `NS(=O)(=O)c1cc2c(cc1Cl)N=CNS2(=O)=O`: the “normalized DsRed fluorescence” value is 0.683.
Turning to `NC[C@H]1CC[C@H](C(=O)O)CC1`, the “normalized DsRed fluorescence” value worked out at 0.725.
Take `CN1C(C(=O)Nc2ccccn2)=C(O)c2sccc2S1(=O)=O`: the “normalized DsRed fluorescence” value was 0.778.
In the case of `CCOC(=O)c1ncn2c1CN(C)C(=O)c1cc(F)ccc1-2`, the “normalized DsRed fluorescence” value came out at 0.611.
With `Cc1cn([C@@H]2C[C@@H](O)[C@H](CO)O2)c(=O)[nH]c1=O` [Telbivudine (Sebivo, Tyzeka)], the “normalized DsRed fluorescence” value was determined as 0.951.
For the molecule `CNS(=O)(=O)Cc1ccc2[nH]cc(CCN(C)C)c2c1`, the “normalized DsRed fluorescence” value turned out to be 0.758.
Regarding `Cc1nccn1CC1CCc2c(c3ccccc3n2C)C1=O` (stereo not given), the “normalized DsRed fluorescence” value came to 0.626.

Source of the values: the supplement of paper PMC7695840.
